From PubChem BioAssay AID1159580 (chemical genetic matrix, 2015)
Several values for one entry are separate records, joined by “and”; a condition that tells them apart may be missing. Identical values can stand only once. In all, about 5,500 compounds went through this assay and about 2,000 (36%) were called active. About 18% were inconclusive and are not listed. The list shows a part of the results. Unmarked numbers belong to inactive results. No stated cut-off is given here; in the data, active means normalized growth mostly below about 0.91 (no sharp cut-off); inconclusive means no clear call, values can overlap the other calls; inactive means mostly above about 0.92.

Assay: chemical genetic growth profiling, strain panel (AID 1159580);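 further: tested at 20 µM; growth read once vehicle control cultures reached saturation at 30 °C; 1 = growth at the plate median or of vehicle wells; lower values mean less growth of the strain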
Conditions: growth OD

## O=c1c(O)c(-c2cc(O)c(O)c(O)c2)oc2cc(O)cc(O)c12
S. cerevisiae deletion strains, locus YAL040C, strain CLN3, active compounds read low
  normalized growth: 1.07
S. cerevisiae deletion strains, locus YBR021W, strain FUR4, active compounds read low
  normalized growth: 1.01
S. cerevisiae deletion strains, locus YBR229C, strain ROT2, active compounds read low
  normalized growth: 1
S. cerevisiae deletion strains, locus YCL029C, strain bik1, active compounds read low
  normalized growth: 1.02
S. cerevisiae deletion strains, locus YCL061C, strain MRC1 (second series), active compounds read low
  normalized growth: 0.985
S. cerevisiae deletion strains, locus YDL035C, strain GPR1, active compounds read low
  normalized growth: 0.972
S. cerevisiae deletion strains, locus YDL074C, strain BRE1, active compounds read low
  normalized growth: 1.01
S. cerevisiae deletion strains, locus YDL101C, strain DUN1, active compounds read low
  normalized growth: 1.03
S. cerevisiae deletion strains, locus YDL185W, strain tfp1, active compounds read low
  normalized growth: 1.02
S. cerevisiae deletion strains, locus YDL192W, strain arf1, active compounds read low
  normalized growth: 1.02
S. cerevisiae deletion strains, locus YDR101C, strain arx1, active compounds read low
  normalized growth: 1
S. cerevisiae deletion strains, locus YDR150W, strain NUM1, active compounds read low
  normalized growth: 1.02
S. cerevisiae deletion strains, locus YDR162C, strain NBP2, active compounds read low
  normalized growth: 0.963
S. cerevisiae deletion strains, locus YDR318W, strain mcm21, active compounds read low
  normalized growth: 1.01
S. cerevisiae deletion strains, locus YDR363W, strain ESC2, active compounds read low
  normalized growth: 1.03
S. cerevisiae deletion strains, locus YDR388W, active compounds read low
  normalized growth: 1.02
S. cerevisiae deletion strains, locus YDR502C, strain sam2, active compounds read low
  normalized growth: 1
S. cerevisiae deletion strains, locus YEL061C, strain CIN8, active compounds read low
  normalized growth: 1
S. cerevisiae deletion strains, locus YER002W, strain NOP16, active compounds read low
  normalized growth: 1
S. cerevisiae deletion strains, locus YER110C, active compounds read low
  normalized growth: 1.03
S. cerevisiae deletion strains, locus YER155C, strain BEM2, active compounds read low
  normalized growth: 0.999
S. cerevisiae deletion strains, locus YER167W, strain BCK2, active compounds read low
  normalized growth: 0.997
S. cerevisiae deletion strains, locus YGL078C, strain dbp3, active compounds read low
  normalized growth: 1
S. cerevisiae deletion strains, locus YGL086W, strain mad1, active compounds read low
  normalized growth: 1
S. cerevisiae deletion strains, locus YGL248W, strain PDE1, active compounds read low
  normalized growth: 1.03
S. cerevisiae deletion strains, locus YGR078C, strain PAC10, active compounds read low
  normalized growth: 0.959
S. cerevisiae deletion strains, locus YGR135W, strain pre9, active compounds read low
  normalized growth: 0.998
S. cerevisiae deletion strains, locus YGR229C, strain SMI1, active compounds read low
  normalized growth: 0.416 (active)
S. cerevisiae deletion strains, locus YGR252W, strain gcn5, active compounds read low
  normalized growth: 1
S. cerevisiae deletion strains, locus YHR030C, strain SLT2, active compounds read low
  normalized growth: 1.01
S. cerevisiae deletion strains, locus YHR079C, strain IRE1 (second series), active compounds read low
  normalized growth: 1.01
S. cerevisiae deletion strains, locus YHR094C, strain hxt1, active compounds read low
  normalized growth: 1.03
S. cerevisiae deletion strains, locus YHR129C, strain ARP1, active compounds read low
  normalized growth: 1.02
S. cerevisiae deletion strains, locus YHR200W, strain rpn10, active compounds read low
  normalized growth: 1.02
S. cerevisiae deletion strains, locus YIL066C, strain RNR3, active compounds read low
  normalized growth: 0.976
S. cerevisiae deletion strains, locus YIL073C, strain SPO22, active compounds read low
  normalized growth: 1.03
S. cerevisiae deletion strains, locus YIL125W, strain kgd1, active compounds read low
  normalized growth: 1.02
S. cerevisiae deletion strains, locus YIR030C, strain dcg1, active compounds read low
  normalized growth: 1
S. cerevisiae deletion strains, locus YJL095W, strain BCK1, active compounds read low
  normalized growth: 1.05
S. cerevisiae deletion strains, locus YJL134W, strain LCB3, active compounds read low
  normalized growth: 1
S. cerevisiae deletion strains, locus YJL168C, strain set2, active compounds read low
  normalized growth: 1.01
S. cerevisiae deletion strains, locus YJL187C, strain SWE1 (second series), active compounds read low
  normalized growth: 1.05
S. cerevisiae deletion strains, locus YJR043C, strain POL32, active compounds read low
  normalized growth: 0.965
S. cerevisiae deletion strains, locus YJR075W, strain HOC1, active compounds read low
  normalized growth: 0.993
S. cerevisiae deletion strains, locus YKL009W, strain mrt4, active compounds read low
  normalized growth: 0.996
S. cerevisiae deletion strains, locus YKL068W, active compounds read low
  normalized growth: 1.01
S. cerevisiae deletion strains, locus YKL085W, strain MDH1 (second series), active compounds read low
  normalized growth: 1
S. cerevisiae deletion strains, locus YKL085W, strain MDH1, active compounds read low
  normalized growth: 1
S. cerevisiae deletion strains, locus YKL190W, strain CNB1, active compounds read low
  normalized growth: 1.01
S. cerevisiae deletion strains, locus YKR001C, strain vps1, active compounds read low
  normalized growth: 1.01
S. cerevisiae deletion strains, locus YLR039C, strain RIC1, active compounds read low
  normalized growth: 1
S. cerevisiae deletion strains, locus YLR058C, strain SHM2, active compounds read low
  normalized growth: 1.01
S. cerevisiae deletion strains, locus YLR102C, strain apc9, active compounds read low
  normalized growth: 1.02
S. cerevisiae deletion strains, locus YLR262C, strain YPT6, active compounds read low
  normalized growth: 0.997
S. cerevisiae deletion strains, locus YLR268W, strain sec22, active compounds read low
  normalized growth: 1.03
S. cerevisiae deletion strains, locus YLR330W, strain CHS5, active compounds read low
  normalized growth: 1.01
S. cerevisiae deletion strains, locus YLR342W, strain FKS1 (second series), active compounds read low
  normalized growth: 1.04
S. cerevisiae deletion strains, locus YLR371W, strain rom2, active compounds read low
  normalized growth: 1.01
S. cerevisiae deletion strains, locus YLR418C, strain cdc73, active compounds read low
  normalized growth: 0.981
S. cerevisiae deletion strains, locus YML016C, strain PPZ1, active compounds read low
  normalized growth: 1
S. cerevisiae deletion strains, locus YML032C, strain rad52, active compounds read low
  normalized growth: 1
S. cerevisiae deletion strains, locus YML124C, strain tub3, active compounds read low
  normalized growth: 1.01
S. cerevisiae deletion strains, locus YMR078C, strain ctf18, active compounds read low
  normalized growth: 1.01
S. cerevisiae deletion strains, locus YMR223W, strain ubp8, active compounds read low
  normalized growth: 1
S. cerevisiae deletion strains, locus YMR263W, strain SAP30, active compounds read low
  normalized growth: 1.05
S. cerevisiae deletion strains, locus YMR307W, strain GAS1, active compounds read low
  normalized growth: 0.969 and 0.876
S. cerevisiae deletion strains, locus YNL067W, strain RPL9B, active compounds read low
  normalized growth: 1.06
S. cerevisiae deletion strains, locus YNL175C, strain NOP13, active compounds read low
  normalized growth: 0.999
S. cerevisiae deletion strains, locus YNL197C, strain WHI3, active compounds read low
  normalized growth: 0.997
S. cerevisiae deletion strains, locus YNL224C, strain SQS1, active compounds read low
  normalized growth: 0.967
S. cerevisiae deletion strains, locus YNL233W, strain BNI4, active compounds read low
  normalized growth: 1.05
S. cerevisiae deletion strains, locus YNL250W, strain rad50, active compounds read low
  normalized growth: 1.02
S. cerevisiae deletion strains, locus YNL271C, strain bni1, active compounds read low
  normalized growth: 1.01
S. cerevisiae deletion strains, locus YNL298W, strain CLA4, active compounds read low
  normalized growth: 1.02
S. cerevisiae deletion strains, locus YNL307C, strain MCK1, active compounds read low
  normalized growth: 1.02
S. cerevisiae deletion strains, locus YNL322C, strain KRE1, active compounds read low
  normalized growth: 0.898 (active)
S. cerevisiae deletion strains, locus YNR052C, strain pop2, active compounds read low
  normalized growth: 1
S. cerevisiae deletion strains, locus YOL006C, strain TOP1, active compounds read low
  normalized growth: 1.08
S. cerevisiae deletion strains, locus YOL012C, strain htz1
  normalized growth: 0.839
S. cerevisiae deletion strains, locus YOL147C, strain pex11, active compounds read low
  normalized growth: 1.02
S. cerevisiae deletion strains, locus YOR061W, strain CKA2, active compounds read low
  normalized growth: 0.99
S. cerevisiae deletion strains, locus YOR069W, strain VPS5, active compounds read low
  normalized growth: 1.01
S. cerevisiae deletion strains, locus YOR083W, strain WHI5 (second series), active compounds read low
  normalized growth: 0.957
S. cerevisiae deletion strains, locus YOR136W, strain idh2, active compounds read low
  normalized growth: 1.03
S. cerevisiae deletion strains, locus YOR144C, strain elg1, active compounds read low
  normalized growth: 1.01
S. cerevisiae deletion strains, locus YOR184W, strain ser1, active compounds read low
  normalized growth: 1
S. cerevisiae deletion strains, locus YOR316C, strain cot1, active compounds read low
  normalized growth: 1.02
S. cerevisiae deletion strains, locus YPL055C, strain LGE1, active compounds read low
  normalized growth: 1.01
S. cerevisiae deletion strains, locus YPL241C, strain CIN2, active compounds read low
  normalized growth: 0.995
S. cerevisiae deletion strains, locus YPR119W, strain clb2, active compounds read low
  normalized growth: 1.01
S. cerevisiae deletion strains, locus YPR141C, strain kar3, active compounds read low
  normalized growth: 1.01
S. cerevisiae deletion strains, locus YPR163C, strain tif3, active compounds read low
  normalized growth: 1.01
S. cerevisiae deletion strains, locus YPR167C, strain met16, active compounds read low
  normalized growth: 1.01
S. cerevisiae deletion strains, strain wtn01, active compounds read low
  normalized growth: 1.02
S. cerevisiae strains, strain wild type, active compounds read low
  normalized growth: 1.01
